Active and inactive are the calls of the source.
Columns and labels:
[1] = test system: PRMT1 (protein arginine N-methyltransferase 1); assay: small molecules binding arginine methyltransferase PRMT1 – biochemical, small-molecule microarray, 635 nm fluorescence, primary screen (AID 1088); conditions: higher = more signal;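 note: binding of Prmt1 protein to compounds spotted on small-molecule microarray slides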
[2] = growth effects on S. cerevisiae YJM789 – YJM789 clinical isolate, OD600, 24 h, basal, primary screen (AID 1089); conditions: higher = more signal, called active from +8 up or from −8 down;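 note: growth of clinical yeast isolate S. cerevisiae YJM 789 seeded 1000 cells per well; test concentration not given here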
[3] = S. pombe growth modifiers, basal conditions – strain 972, OD600, 24 h, no modulator, primary screen (AID 1090);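 note: basal condition with compound alone and no growth modifier present; test concentration not given here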; conditions: S. pombe 972 growth, higher = more signal, called active from +8 up or from −8 down
[4] = budding yeast growth modifiers under rapamycin – strain BY4716, OD600, 96 h, primary screen (AID 1091); note: test concentration not given here; conditions: S. cerevisiae BY4716 + rapamycin, higher = more signal, called active from +8 up or from −8 down
[5] = target: Torsin-1A-interacting protein 2 (Homo sapiens) (UniProt Q8NFQ8); assay: small molecules binding lysate-expressed LULL1 – cell lysate, human LULL1 lysate, 635/667 nm fluorescence, primary screen (AID 1092); conditions: small-molecule microarray, hLULL1 lysate binding, 635 nm fluorescence; higher = more signal;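 note: probe is lysate of COS7 cells overexpressing human LULL1; score merges per-feature 667 nm fluorescence with signal-to-noise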
Chain of Torsin-1A-interacting protein 2 (Homo sapiens) (Q8NFQ8 whole entry, looked up): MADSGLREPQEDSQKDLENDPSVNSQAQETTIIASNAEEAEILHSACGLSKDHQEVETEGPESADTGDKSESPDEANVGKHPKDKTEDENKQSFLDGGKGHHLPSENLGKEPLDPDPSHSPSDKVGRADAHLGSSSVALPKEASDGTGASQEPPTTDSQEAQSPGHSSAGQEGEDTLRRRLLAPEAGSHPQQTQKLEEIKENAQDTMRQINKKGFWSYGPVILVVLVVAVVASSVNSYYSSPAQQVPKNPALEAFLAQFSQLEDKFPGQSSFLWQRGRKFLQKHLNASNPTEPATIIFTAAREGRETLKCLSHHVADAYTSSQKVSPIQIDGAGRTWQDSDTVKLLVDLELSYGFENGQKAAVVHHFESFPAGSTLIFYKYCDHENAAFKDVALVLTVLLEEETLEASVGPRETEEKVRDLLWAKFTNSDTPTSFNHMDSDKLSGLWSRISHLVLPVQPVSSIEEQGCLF

[6] = optical density change of DRC41 E. coli – strain DRC41, OD650, 24 h, E. coli filamentation project, primary screen (AID 1093);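 note: MC1000 strain lacking acrAB efflux and sulA so SOS filamentation is blocked; test concentration not given here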; conditions: E. coli DRC41 growth, higher = more signal, called active from +8 up or from −8 down
[7] = probe aLefty2 binding to arrayed compounds – biochemical, biotinylated probe, 635/667 nm fluorescence, primary screen (AID 1094); conditions: small-molecule microarray, higher = more signal;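 note: score merges spot fluorescence near 667 nm with spot signal-to-noise ratio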
[8] = test system: Noggin (protein binding on small-molecule microarray); assay: small molecules binding Noggin protein – biochemical, 635/667 nm fluorescence, primary screen (AID 1095); conditions: 635 nm fluorescence, higher = more signal;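 note: score merges 667 nm feature fluorescence with signal to noise over triplicate slides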
[9] = target: Neurogenic locus notch homolog protein 3 (Homo sapiens) (UniProt Q9UM47); assay: small molecules binding NOTCH3 protein – biochemical, 635/667 nm fluorescence, primary screen (AID 1096); conditions: small-molecule microarray, 635 nm fluorescence, higher = more signal
Chain of Neurogenic locus notch homolog protein 3 (Homo sapiens) (Q9UM47 whole entry, looked up): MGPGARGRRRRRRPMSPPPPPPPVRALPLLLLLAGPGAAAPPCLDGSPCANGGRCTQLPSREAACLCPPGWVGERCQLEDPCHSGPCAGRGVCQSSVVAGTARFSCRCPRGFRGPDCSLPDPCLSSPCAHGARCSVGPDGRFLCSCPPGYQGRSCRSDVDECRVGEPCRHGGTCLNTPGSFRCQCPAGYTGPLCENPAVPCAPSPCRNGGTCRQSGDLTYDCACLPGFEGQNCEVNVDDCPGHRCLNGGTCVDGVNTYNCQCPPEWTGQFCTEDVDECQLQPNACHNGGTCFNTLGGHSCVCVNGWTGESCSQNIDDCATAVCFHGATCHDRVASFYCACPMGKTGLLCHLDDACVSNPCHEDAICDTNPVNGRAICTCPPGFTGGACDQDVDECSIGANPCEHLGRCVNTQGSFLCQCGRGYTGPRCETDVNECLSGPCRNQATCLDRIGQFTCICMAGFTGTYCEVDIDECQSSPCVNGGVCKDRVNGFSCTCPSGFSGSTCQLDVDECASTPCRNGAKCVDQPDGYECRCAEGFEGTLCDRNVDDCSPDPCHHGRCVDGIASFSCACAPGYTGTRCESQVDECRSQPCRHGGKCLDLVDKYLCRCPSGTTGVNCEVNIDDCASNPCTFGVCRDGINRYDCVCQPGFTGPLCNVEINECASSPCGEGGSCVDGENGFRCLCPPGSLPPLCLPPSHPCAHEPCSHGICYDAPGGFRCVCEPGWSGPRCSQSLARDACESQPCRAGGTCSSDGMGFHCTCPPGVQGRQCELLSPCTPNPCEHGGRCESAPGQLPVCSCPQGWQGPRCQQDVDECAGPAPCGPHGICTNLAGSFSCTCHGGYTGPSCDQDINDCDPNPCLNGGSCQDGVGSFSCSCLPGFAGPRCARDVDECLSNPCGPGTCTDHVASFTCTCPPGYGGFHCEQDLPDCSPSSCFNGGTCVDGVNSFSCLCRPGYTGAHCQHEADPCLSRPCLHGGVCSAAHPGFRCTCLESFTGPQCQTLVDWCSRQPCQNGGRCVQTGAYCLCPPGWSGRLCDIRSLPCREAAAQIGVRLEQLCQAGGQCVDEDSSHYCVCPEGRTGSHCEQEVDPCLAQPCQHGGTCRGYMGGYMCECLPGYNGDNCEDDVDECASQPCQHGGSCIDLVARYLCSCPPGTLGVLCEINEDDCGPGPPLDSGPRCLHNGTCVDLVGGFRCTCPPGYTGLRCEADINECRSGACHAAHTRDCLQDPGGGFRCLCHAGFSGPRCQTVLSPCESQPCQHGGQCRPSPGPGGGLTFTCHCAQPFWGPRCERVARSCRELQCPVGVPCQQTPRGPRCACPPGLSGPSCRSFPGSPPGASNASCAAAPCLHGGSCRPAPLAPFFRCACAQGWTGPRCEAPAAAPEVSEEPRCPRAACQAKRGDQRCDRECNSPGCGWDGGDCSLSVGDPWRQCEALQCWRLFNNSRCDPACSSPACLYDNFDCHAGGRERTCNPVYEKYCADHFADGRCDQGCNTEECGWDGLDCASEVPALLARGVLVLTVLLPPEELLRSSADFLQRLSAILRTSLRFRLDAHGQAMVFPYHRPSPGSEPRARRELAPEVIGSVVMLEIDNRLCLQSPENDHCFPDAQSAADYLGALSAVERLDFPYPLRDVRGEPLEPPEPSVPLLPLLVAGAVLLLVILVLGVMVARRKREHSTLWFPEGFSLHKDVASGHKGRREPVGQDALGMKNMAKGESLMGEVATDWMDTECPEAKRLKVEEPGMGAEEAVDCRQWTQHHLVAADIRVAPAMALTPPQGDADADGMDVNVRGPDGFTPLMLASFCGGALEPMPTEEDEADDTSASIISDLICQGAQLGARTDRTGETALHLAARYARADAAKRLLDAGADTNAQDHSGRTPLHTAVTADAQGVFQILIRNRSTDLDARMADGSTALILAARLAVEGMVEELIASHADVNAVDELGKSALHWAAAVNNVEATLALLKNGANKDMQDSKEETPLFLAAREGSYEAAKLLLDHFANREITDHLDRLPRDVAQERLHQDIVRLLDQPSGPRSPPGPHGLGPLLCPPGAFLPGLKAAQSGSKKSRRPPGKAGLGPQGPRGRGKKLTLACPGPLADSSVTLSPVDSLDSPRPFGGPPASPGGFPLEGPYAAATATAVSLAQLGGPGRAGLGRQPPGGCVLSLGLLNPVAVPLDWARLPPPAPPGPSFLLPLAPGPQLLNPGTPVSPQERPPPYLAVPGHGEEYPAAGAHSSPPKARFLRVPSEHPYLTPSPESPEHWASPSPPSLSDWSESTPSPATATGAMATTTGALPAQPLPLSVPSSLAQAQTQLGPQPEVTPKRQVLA

[10] = probe aEGFR binding to arrayed compounds – biochemical, biotinylated probe, 635/667 nm fluorescence, primary screen (AID 1097); conditions: small-molecule microarray, higher = more signal;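 note: probe is a biotinylated anti-EGFR antibody binding compounds printed on slides; score combines fluorescence near 667 nm and signal to noise of each spot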

In the case of `C=CCN1C(=O)[C@]2(O[C@H](CCn3cc(CCO)nn3)[C@@H]([Si](C)(C)c3ccc(OC)cc3)[C@@H]2C)c2cc(NC(=O)c3ccc(OC)cc3)ccc21`, the composite z-score [1] was 1.25, the z-score [2] was 1.46 (inactive) and the z-score [3] was -1.22 (inactive). The z-score [4] was 1.81 (inactive), the composite z-score [5] was 0.807 and the z-score [6] was 1.94 (inactive). The composite z-score [7] was 0.205, the composite z-score [8] was 1.03 and the composite z-score [9] was 0.527. The composite z-score [10] was -0.109.

With `COCCOC(=O)N1C(=O)[C@@]2(c3cc(C#CCNC(N)=O)ccc31)[C@H](C(=O)N1CCCCCCC1)[C@H]1C(=O)O[C@H](c3ccccc3)[C@H](c3ccccc3)N1[C@@H]2c1ccccc1OCCO` the composite z-score [1] was 1.2, the z-score [2] was 1.42 (inactive) and the z-score [3] was -0.922 (inactive). The z-score [4] was 3.58 (inactive), the composite z-score [5] was 2.05 and the z-score [6] was -0.698 (inactive). For the same compound, the composite z-score [7] was 0.957, the composite z-score [8] was 0.601 and the composite z-score [9] was 1.04. It also gave a composite z-score [10] of 0.295.

For `CCOC(=O)C[C@H]1[C@H](OC(=O)c2ccccc2-c2ccccc2)[C@@H](NC(=O)C2CCCCC2)c2cc(OCCCO)ccc2N1C(=O)c1ccccc1`, the composite z-score [1] was 0.884, the z-score [2] was 1.2 (inactive) and the z-score [3] was 0.543 (inactive). The z-score [4] was 1 (inactive), the composite z-score [5] was 0.928 and the z-score [6] was 2.19 (inactive). The composite z-score [7] was -0.0498, the composite z-score [8] was 0.203 and the composite z-score [9] was 0.352. It also gave a composite z-score [10] of 0.232.

For `C=CC[C@@]1(C(=O)NCC(O)CO)N=C(c2ccc(OCCCO)cc2)O[C@@H]1c1ccccc1CN=[N+]=[N-]` (stereo not given in full), the composite z-score [1] was 1.18, the z-score [2] was -0.785 (inactive) and the z-score [3] was -1.42 (inactive). For the same compound, the z-score [4] was -1.04 (inactive), the composite z-score [5] was 3.84 and the z-score [6] was 1.52 (inactive). The composite z-score [7] was -0.147, the composite z-score [8] was -0.265 and the composite z-score [9] was -0.216. The composite z-score [10] was -0.152.

In the case of `CN(C)CCCC[C@@H]1NC(=O)[C@@H]2C[C@H](C(=O)O)[C@H](c3ccc(O)cc3)N2C1=O`, the composite z-score [1] was 1.41, the z-score [2] was -0.937 (inactive) and the z-score [3] was -1.04 (inactive). For the same compound, the z-score [4] was -0.587 (inactive), the composite z-score [5] was 0.728 and the z-score [6] was 2.71 (inactive). For the same compound, the composite z-score [7] was -0.153, the composite z-score [8] was 1.01 and the composite z-score [9] was 0.385. For the same compound, the composite z-score [10] was -0.0605.

In the case of `CCCC[C@@H]1C[C@H]1[C@@H](NC(=O)c1cccs1)c1ccc(Cl)cc1`, the composite z-score [1] was -0.117, the z-score [2] was -0.0596 (inactive) and the z-score [3] was 0.806 (inactive). The z-score [4] was 0.413 (inactive), the composite z-score [5] was 0.795 and the z-score [6] was -1 (inactive). It also gave a composite z-score [7] of -0.168, a composite z-score [8] of -1.69 and a composite z-score [9] of -1.73. The composite z-score [10] was -0.288.

For `CC(=O)NCCCC[C@@H]1NC(=O)[C@H]2C[C@@H](C(=O)NCCCCCCN(C)C)[C@@H](c3cccc(OCCO)c3)N2C1=O`, the composite z-score [1] was 1.53, the z-score [2] was -1.05 (inactive) and the z-score [3] was -0.36 (inactive). The z-score [4] was -0.391 (inactive), the composite z-score [5] was 3.07 and the z-score [6] was 0.0161 (inactive). It also gave a composite z-score [7] of 0.536, a composite z-score [8] of 1.87 and a composite z-score [9] of 1.02. It also gave a composite z-score [10] of 0.539.

In the case of `CCc1cccc(NC(=O)O[C@H]2[C@H](OC(=O)Nc3ccccc3)[C@@H](OC(=O)Nc3ccccc3)[C@@H](OC)O[C@@H]2CO)c1`, the composite z-score [1] was 1.54, the z-score [2] was 1.77 (inactive) and the z-score [3] was 2.57 (inactive). The z-score [4] was 1.97 (inactive), the composite z-score [5] was 3.25 and the z-score [6] was -0.0576 (inactive). For the same compound, the composite z-score [7] was -0.142, the composite z-score [8] was 1.81 and the composite z-score [9] was 1.06. The composite z-score [10] was -0.0549.

For `CC(=O)NCCCC[C@@H]1NC(=O)[C@H]2C[C@@H](C(=O)NCCCCCCN(C)C)[C@@H](c3ccc(O)cc3)N2C1=O`, the composite z-score [1] was 1.54, the z-score [2] was -0.139 (inactive) and the z-score [3] was -0.566 (inactive). The z-score [4] was 0.613 (inactive), the composite z-score [5] was 2.97 and the z-score [6] was -0.179 (inactive). The composite z-score [7] was -0.0391, the composite z-score [8] was 1.71 and the composite z-score [9] was 0.989. It also gave a composite z-score [10] of 0.0122.

In the case of `C=CCNC(=O)[C@@H]1[C@H]2C(=O)O[C@H](c3ccccc3)[C@H](c3ccccc3)N2[C@H](c2ccc(OCCO)cc2)[C@@]12C(=O)N(C(=O)OCCOC)c1ccc(C#CC3(O)CCCCCC3)cc12`, the composite z-score [1] was 1.56, the z-score [2] was -1.05 (inactive) and the z-score [3] was -1.64 (inactive). For the same compound, the z-score [4] was 3.24 (inactive), the composite z-score [5] was 1.6 and the z-score [6] was 2.89 (inactive). The composite z-score [7] was 0.505, the composite z-score [8] was 0.205 and the composite z-score [9] was 0.955. For the same compound, the composite z-score [10] was 0.108.

For `CC(C)[Si](OCC[C@H]1O[C@]2(C(=O)N(Cc3ccccc3)c3ccccc32)[C@@H](C)[C@@H]1[Si](C)(C)O)(C(C)C)C(C)C`, the composite z-score [1] was 0.489, the z-score [2] was 1.11 (inactive) and the z-score [3] was -0.259 (inactive). For the same compound, the z-score [4] was 1.24 (inactive), the composite z-score [5] was 0.414 and the z-score [6] was 1.05 (inactive). For the same compound, the composite z-score [7] was -0.149, the composite z-score [8] was -0.139 and the composite z-score [9] was -0.0636. The composite z-score [10] was -0.109.

With `CO[C@H]1COC(=O)[C@H](CCSC)NC(=O)CC=C[C@@H](C)COC(=O)[C@@H](OCc2ccccc2)C=C[C@@H]1C` the composite z-score [1] was 1.13, the z-score [2] was 0.891 (inactive) and the z-score [3] was 0.353 (inactive). The z-score [4] was 0.97 (inactive), the composite z-score [5] was -0.84 and the z-score [6] was 0.109 (inactive). It also gave a composite z-score [7] of -0.222, a composite z-score [8] of 1.93 and a composite z-score [9] of 0.13. It also gave a composite z-score [10] of -0.0131.

For `C=C(CCCC)/C(=C/C[C@H](OC(=O)c1ccncc1)c1cccc(OCCO)c1)c1cc(C(=O)OC)ccc1OC`, the composite z-score [1] was 1.4, the z-score [2] was 0.15 (inactive) and the z-score [3] was -0.323 (inactive). The z-score [4] was 2.82 (inactive), the composite z-score [5] was 1.23 and the z-score [6] was 1.94 (inactive). It also gave a composite z-score [7] of -0.174, a composite z-score [8] of 1.08 and a composite z-score [9] of 0.966. For the same compound, the composite z-score [10] was -0.112.

For `O=C(NCc1ccccc1)c1ccc(Br)cc1[N+](=O)[O-]`, the composite z-score [1] was 0.54, the z-score [2] was -1.19 (inactive) and the z-score [3] was -1.08 (inactive). The z-score [4] was -0.778 (inactive), the composite z-score [5] was 0.715 and the z-score [6] was 0.768 (inactive). For the same compound, the composite z-score [7] was 0.109, the composite z-score [8] was 0.0399 and the composite z-score [9] was 0.338. For the same compound, the composite z-score [10] was -0.0353.

For `O=C(CS)NCCCCCNC(=O)[C@H]1C[C@H]2C(=O)N[C@@H](Cc3ccccc3)C(=O)N2[C@H]1c1ccc(O)cc1`, the composite z-score [1] was 1.54, the z-score [2] was 0.662 (inactive) and the z-score [3] was -0.982 (inactive). For the same compound, the z-score [4] was 1.86 (inactive), the composite z-score [5] was 2.18 and the z-score [6] was 1.12 (inactive). It also gave a composite z-score [7] of -0.107, a composite z-score [8] of 1.48 and a composite z-score [9] of 0.781. The composite z-score [10] was 0.178.

In the case of `CC(C)N1CC=CC23O[C@@H]4/C=C\CCCOC(=O)C4[C@H]2C(=O)N(CCO)[C@@H]3C1=O` (stereo not given in full), the composite z-score [1] was 0.885, the z-score [2] was -1.92 (inactive) and the z-score [3] was -3.04 (inactive). For the same compound, the z-score [4] was -1.77 (inactive), the composite z-score [5] was 1.95 and the z-score [6] was 3.25 (inactive). The composite z-score [7] was -0.0766, the composite z-score [8] was -0.715 and the composite z-score [9] was -0.0811. The composite z-score [10] was -0.173.

With `CCCNC(=O)[C@@H]1c2ccccc2C(=O)N(Cc2cc(F)cc(C(F)(F)F)c2)[C@H]1c1ccc(CO)cc1` the composite z-score [1] was 1.54, the z-score [2] was -1.15 (inactive) and the z-score [3] was -2.49 (inactive). The z-score [4] was -1.36 (inactive), the composite z-score [5] was 2.83 and the z-score [6] was 1.97 (inactive). It also gave a composite z-score [7] of 0.0465, a composite z-score [8] of 1.66 and a composite z-score [9] of 1.05. The composite z-score [10] was 0.289.

With `C=C(C)[C@@H]1CC=C(C(O)C2C=CC3C(=O)NC(=O)C3N2Nc2ccccn2)CC1` (stereo not given in full) the composite z-score [1] was 1.55, the z-score [2] was 0.0118 (inactive) and the z-score [3] was 0.514 (inactive). The z-score [4] was -0.285 (inactive), the composite z-score [5] was 2.76 and the z-score [6] was -0.953 (inactive). For the same compound, the composite z-score [7] was 0.607, the composite z-score [8] was 1.9 and the composite z-score [9] was 1.02. For the same compound, the composite z-score [10] was 0.641.
